In the library only some 4.7% were active in any assay of this set; here they are far more common.
TRHR PAM = qHTS for Small Molecule Agonists and Allosteric Enhancers of Human TRH Receptor: Primary Screen for Enhancers. Thyrotropin-releasing hormone receptor (Homo sapiens), P34981. TRHR cells, fluo-8 calcium fluorescence, EC20 TRH enhancement. enhancement, % at 2 µM. actives 0.66% (n = 360,000). AID 493056, 2011; in the data active = enhancement above about 30%; note: 0% is about no effect
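Enhancer read-out: after compound pinning and an initial kinetic agonist-mode read, an EC20 of TRH (10 nM final) was injected and fluo-8 calcium signal (Ex 480/Em 530) followed at 1 s/cycle for 100 cycles in TRHR-expressing cells.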
TRHR ag = qHTS for Small Molecule Agonists and Allosteric Enhancers of Human TRH Receptor: Primary Screen for Agonists | AID 493084, 2011 | actives 0.18% (n = 360,000) | activation, % at 2 µM | TRHR cells, calcium flux fluo-8, FDSS agonist mode | Thyrotropin-releasing hormone receptor (Homo sapiens), P34981; note: 0% is about no effect
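TRHR-expressing cells, plated overnight in medium with 10% serum, were loaded with fluo-8 calcium dye at room temperature. After a 10 s baseline, library compound was pin-added and calcium release was recorded kinetically (ex 480/em 530) as agonist response.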
D1 PAM = Potentiators of Human D1 Dopamine Receptor: qHTS; D(1A) dopamine receptor (Homo sapiens), P21728; HEK293 TREx D1 cells, calcium flux, dopamine EC20 potentiation; potentiation, % at 10 µM; actives 0.036% (n = 360,000); AID 504651, 2011; in the data active = potentiation above about 30%; note: 0% is about no effect
Target sequence (P21728 whole entry, looked up): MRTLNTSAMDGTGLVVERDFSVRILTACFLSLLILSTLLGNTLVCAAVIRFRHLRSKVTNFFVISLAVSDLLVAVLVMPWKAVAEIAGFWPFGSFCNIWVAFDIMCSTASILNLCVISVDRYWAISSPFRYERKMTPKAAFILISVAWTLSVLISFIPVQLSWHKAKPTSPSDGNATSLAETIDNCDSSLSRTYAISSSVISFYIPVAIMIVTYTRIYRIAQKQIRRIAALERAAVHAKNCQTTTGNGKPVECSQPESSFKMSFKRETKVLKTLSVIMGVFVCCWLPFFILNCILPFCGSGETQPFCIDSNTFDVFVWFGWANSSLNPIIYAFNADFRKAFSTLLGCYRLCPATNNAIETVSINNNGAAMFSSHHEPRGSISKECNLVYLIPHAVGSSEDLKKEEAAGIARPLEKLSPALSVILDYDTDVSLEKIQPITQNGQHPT
D1 antag = Antagonist of Human D 1 Dopamine Receptor: qHTS | D(1A) dopamine receptor (Homo sapiens), P21728 | actives 3.2% (n = 360,000) | activity change, negative = inhibition, % at 10 µM | AID 504652, 2011 | HEK293 TREx D1 cells, calcium flux, dopamine EC80; active compounds read low; in the data active = activity change below about -30%; note: % is set by controls: 0 for no effect and ±100 for the full control effect
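Tetracycline-induced HEK293 Trex D1 cells, force-coupled to calcium, dye-loaded; compounds added and read 180 s, then EC80 dopamine added and calcium flux tracked kinetically another 180 s.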
D1 agonist = Allosteric Agonists of the Human D1 Dopamine Receptor: qHTS; D(1A) dopamine receptor (Homo sapiens), P21728; HEK293 T-REx D1 cells, calcium flux, agonist mode; activation, % at 2 µM; actives 1% (n = 360,000); AID 504660, 2011; note: 0% is about no effect
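Tetracycline-induced HEK293 TREx D1 cells, force-coupled to calcium signalling, were dye-loaded with a no-wash calcium kit. Compound was pin-added after a 10 s baseline. Fluorescence was read kinetically at 1 cycle/s for 180 s, with calcium rises flagged as agonism.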
Numbers without * were called inactive; ! = a repeat was not active. Cut-off read from the data, not from the text of the source, unless noted: active = activation above about 30%; inactive = the rest.

SMILES	TRHR PAM	TRHR ag	D1 PAM	D1 antag	D1 agonist
COc1cccc(NC(=O)COc2ccc(C(=S)N3CCN(C)CC3)cc2OC)c1	0	1	-1	-31*	8
c1coc(-c2ccc3ncnc(NCc4cccs4)c3c2)c1	2	1	3	4	1
CN(C(=S)Nc1ccc(Oc2ccccc2)cc1)C1CCCCC1	-6	0	0	-33*	6
O=C(CNC1CCCCC1)Nc1ccc(S(=O)(=O)N2CCCCC2)cc1	-5	-1	43*	3	153*
CC(=O)OCC(=O)c1c[nH]c2ccccc12	-9	1	-6	11	0
CCn1c(SCC(=O)c2cc(C)ccc2C)nc2cc(S(=O)(=O)N3CCOCC3)ccc21	-6	0	2	16	4
Cc1oc(-c2ccc(C(=O)Nc3cccc(C(F)(F)F)c3)cc2)nc1CSc1ccccc1	0	3	-3	-11	13
O=C(NCC1CCCO1)c1ccc(OC2CCN(C(=O)C3CC3)CC2)cc1 (stereo not drawn)	5	0	3	-34*	0
S=C(c1ccc(-c2ccccc2)cc1)N1CCOCC1	34*	0	-1	-2	1
CCn1c(-c2ccc(S(=O)(=O)N3CCOCC3)cc2)csc1=Nc1ccc(C)c(Cl)c1	19	0	-4	-37*	1
COc1ccccc1COC(=O)Nc1c(C)nn(C)c1Cl	-11	0	-8	-43*	10
Cc1c(OCc2ccccc2)cccc1OCc1ccccc1	-3	1	-3	3	1
Cc1nn(-c2ccccc2)c2sc(C(=O)NC3CCCCC3)cc12	-2	0	-3	-52*	2
CCOC(=O)c1cc(S(=O)(=O)N2CCN(c3ccc(C)cc3C)CC2)[nH]n1	-2	-1	-3	-18	8
Cc1ccccc1C(=O)Nc1nnc(S(=O)(=O)N2CCc3ccccc32)s1	13	0	-5	5	4
CCSc1oc(-c2ccc(F)cc2)nc1S(=O)(=O)c1ccc(C)cc1	-1	1	1	7	21
Cc1cccc(NC(=O)c2ccccc2O)c1C	25	2	-8	-32*	18
Cc1cccc(-c2cc(C(=O)O)c3c(-c4ccc(F)cc4)[nH]nc3n2)c1	2	0	-1	-7	5
Cc1cc(C(=O)NCCc2ccc(S(N)(=O)=O)cc2)c(C)o1	8	0	-6	-31*	3
CCNc1ccc2noc3c2c1C(=O)c1ccccc1-3	31*	122*	3	-44*	313*
Cc1csc2nc(COC(=O)c3ccc(NC(=O)C(C)Oc4ccccc4)cc3)cc(=O)n12 (stereo not drawn)	-3	-1	0	-11	20
CC(=O)Nc1ccc(S(=O)(=O)N2CCN(CCN3CCOCC3)CC2)cc1Cl	3	0	-2	7	1
CC(=O)c1c(C)[nH]c(C(=O)COC(=O)c2ccc(Cl)nc2)c1C	9	0	-6	-41*	12
CC1=NN(C(=O)c2ccccc2-n2cccc2)C(O)(C(F)(F)F)C1 (stereo not drawn)	6	0	-6	-50*	1
Cc1ccc(CNC(=O)CCS(=O)(=O)c2cc3c(cc2C)NC(=O)CO3)cc1	-1	0	-10	-32*!	2
SMILES	TRHR PAM	TRHR ag	D1 PAM	D1 antag	D1 agonist
Cc1cccc(N2CCN(C(=O)C3CCN(S(=O)(=O)c4ccc5c(c4)oc(=O)n5C)CC3)CC2)c1C	-1	0	0	-13	6
O=C1CC(c2nc(-c3ccccc3)no2)CN1c1ccc2c(c1)OCCO2 (stereo not drawn)	-5	0	-6	-9	10
Cc1onc(-c2ccccc2)c1C(=O)Nc1nnc(C(C)C)s1	1	0	1	10	4
CC1CCCN(CCCNC(=O)c2ccc3c(c2)N(Cc2ccc(Cl)cc2)C(=O)c2ccccc2S3(=O)=O)C1 (stereo not drawn)	-7	4	-1	-35*	60*
COc1cccc(CNC(=O)c2cc3oc4ccccc4c3n2C)c1OC	13	1	-10	-32*	3
O=C(O)CCC(=O)N1CCN(c2ccccn2)CC1	-3	0	-4	20	1
Cc1c(Cl)cccc1NC(=S)N1CCN(c2ccccn2)CC1	11	2	-6	7	0
CNC(=O)COc1ccc(Nc2nnc(-c3ccc(C)c(S(=O)(=O)NC(C)(C)C)c3)c3ccccc23)cc1	4	-2	-2	-31*	-2
COc1ccc(NC(=O)CN(C)C(=O)c2cccc(-n3cccc3)c2)cc1	0	-1	4	4	0
CCSc1nc2c(c(=O)[nH]1)C(c1ccc(C)cc1)C1=C(CCCC1=O)N2 (stereo not drawn)	-5	0	-6	-4	6
Cc1ccc(NC(=O)c2oc3c(c2C)-c2[nH]ncc2CC3)c(Cl)c1	2	0	3	-43*	0
CC1=C(c2ccc(C)c(C)c2)S(=O)(=O)N=C1N1CCC(C(=O)NCc2ccc(C)o2)CC1	31*	0	-5	-1	1
CN(C)c1ccc(/C=C2\N=C(c3ccc(Cl)c([N+](=O)[O-])c3)NC2=O)cc1	-7	15	-3	-2	35*
N#Cc1ccccc1S(=O)(=O)N1CCN(S(=O)(=O)c2ccc3c(c2)OCCO3)CC1	-1	1	1	-37*	8
CCOc1ccccc1NC(=S)N1CCCCCC1	0	-1	4	-37*	9
COc1ccc2c(c1)c1c(c(=O)n(-c3cccc(Cl)c3)c(=O)n1CC(=O)NCC1CCCO1)n2C (stereo not drawn)	6	0	-1	-7	0
O=C(O)CCc1ccc(-c2ccc(Br)cc2)n1-c1ccc(O)cc1	0	-1	0	2	0
NS(=O)(=O)c1ccc(CCNC(=O)Cn2c(=O)c3cccn3c3ccc(F)cc32)cc1	-3	0	-2	-13	11
Cc1ccc(-n2nc(C)c(C(=O)NCCCN3CCN(c4ccccc4F)CC3)c2-n2cccc2)cc1	7	-1	-4	-47*	22

Assay outcomes from PubChem BioAssay.
